Results on six compounds are retold here after PubChem BioAssay (NCATS).

Assay [1] deals with Bile acid receptor (Homo sapiens) (UniProt Q96RI1). The experiment in a line: qHTS assay for small molecule antagonists of farnesoid X receptor signaling (AID 588526). Also: potency is read from the fitted curve at half-maximal effect. In short, it runs like this: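 Beta-lactamase reporter antagonist mode: HEK293T FXR-UAS-bla cells, titrated compound, CDCA stimulation, 16 h 37 C, CCF4 dye 2 h RT. Data normalized to CDCA 50 uM and DMSO; Hill-fit IC50.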
In general terms: Quantitative high-throughput screening tests each substance at several concentrations.

The target is the same in assay [2]. Briefly: qHTS assay for small molecule agonists of farnesoid X receptor signaling (AID 588527).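 Also: series mostly up to about 77 µM; 0% = vehicle basal and 100% = reference agonist.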 The conditions noted are these: HEK293T FXR-UAS-bla, beta-lactamase ratio, 16 h; activation: stronger effect = higher value. In a few lines:
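Quantitative HTS used FXR-UAS-bla HEK293T cells with 16 h compound incubation at 37 C. EC50 values came from concentration-response curves normalized to chenodeoxycholic acid.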

Assay [3] addresses Peroxisome proliferator-activated receptor delta (Homo sapiens) (UniProt Q03181). The experiment in a line: qHTS assay for small molecule agonists of peroxisome proliferator-activated receptor delta signaling (AID 588534).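 Also: 0% = DMSO basal wells and 100% = positive control agonist at 10 µM.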 In a few lines:
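Cells carrying a PPAR-delta beta-lactamase reporter were treated with compounds for 18 h at 37 °C in agonist mode. CCF4 fluorescence was read after 2 h; EC50 and efficacy from Hill fits.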

The nature of assay [4]: qHTS assay for small molecule antagonists of peroxisome proliferator-activated receptor delta signaling (AID 588535; active = well fitted inhibition curve with a large enough effect in the signal ratio, with a control signal flat, not every such curve was filed as active; the % refers to the signal ratio;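 as to max response: cells co-treated with a PPAR-delta agonist as stimulator during compound exposure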). Conditions: HEK293T PPARd-UAS-bla, beta-lactamase FRET ratio, 18 h; 460 nm channel. In a few lines:
(§1)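 HEK293T PPAR-delta-UAS-bla cells, 4000/well, 2% charcoal/dextran FBS; 5 h 37 C; cpd titration; 18 h 37 C; CCF4 2 h RT; FI 460/530 nm; Hill fit → IC50, efficacy.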

Assay [5] addresses Peroxisome proliferator-activated receptor delta (Homo sapiens) (UniProt Q03181). Described as above. In a few lines: as §1
For assay [6], the target named is Vitamin D3 receptor (Homo sapiens) (UniProt P11473). Briefly: qHTS assay for small molecule agonists of vitamin D receptor signaling (AID 588543).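 Also: 0% = DMSO basal and 100% = reference agonist control.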 In short, it runs like this:
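Reporter cells (HEK293T, VDR-UAS-bla) were seeded in medium with 2% charcoal-stripped serum and incubated 5 h, then compounds in concentration series were added for 16 h at 37 °C. Stimulation was scaled between DMSO basal and 50 nM 1α,25-dihydroxyvitamin D3.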

Assay [7] has as its target Retinoic acid receptor RXR-alpha (Homo sapiens) (UniProt P19793). The experiment in a line: qHTS assay for small molecule agonists of retinoid X receptor alpha signaling (AID 588544).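 Also: 0% = DMSO basal wells and 100% = reference agonist.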
The target of assay [8] is Thyroid hormone receptor beta (Homo sapiens) (UniProt P10828). The experiment in a line: qHTS assay for small molecule agonists of thyroid hormone receptor beta signaling (AID 588545).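 Also: 0% = DMSO only and 100% = 10 nM T3.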 In short, it runs like this:
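Beta-lactamase reporter activity under TR response element control is measured in HEK 293 cells after 18 hrs compound exposure. Signal is ratiometric CCF4 fluorescence, 460/530 nm.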

Assay [9] is described as follows: qHTS assay for small molecule agonists of the antioxidant response element (ARE) signaling pathway (AID 651741; active = well fitted activation curve with a large enough effect in the signal ratio; the % refers to the signal ratio; also: potency is read from the fitted curve at half-maximal effect; as to activation: % of control where 0% means no effect). In a few lines:
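Quantitative HTS in HepG2 cells stably expressing an ARE-beta-lactamase reporter; 16 h compound exposure at 37 C, followed by 2 h room-temperature incubation with LiveBLAzer B/G FRET substrate and fluorescence measurement.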

Assay [10] is described as follows: qHTS assay for small molecule activators of the p53 signaling pathway (AID 651743; active = well fitted activation curve with a large enough effect in the signal ratio, not every such curve was filed as active; the % refers to the signal ratio; also: series mostly up to about 92 µM; % of control where 0% means no effect). The conditions noted are these: HCT-116 p53RE-bla, beta-lactamase FRET ratio, 16 h; activation: stronger effect = higher value. In a few lines: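 Read-out is fluorescence intensity from the LiveBLAzer B/G FRET substrate, added for 2 hours at room temperature after HCT-116 p53RE-bla cells had been incubated with compounds for 16 hours at 37 C.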

Assay [11] is described as follows: qHTS assay for environmental chemicals that activate the Aryl hydrocarbon Receptor (AhR) signaling pathway (AID 651777; active = well fitted curve in the direction sought with a large enough effect; an effect the other way counts as inactive or inconclusive; also: % of control where 0% means no effect; nearly all actives have a fitted effect of over 15% in size). The conditions noted are these: 1A2-DRE human hepatoma cells, luciferase, 24 h; activation: stronger effect = higher value. In a few lines: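 Luminescence (One-Glo, 30 min, room temperature) reports AhR-driven luciferase in stably transfected human hepatoma cells bearing DRE and CYP1A2 promoter. Cells (1,200/well) were treated with compound for 24 hr at 37 C in qHTS format.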

For assay [12], the target named is Peroxisome proliferator-activated receptor alpha (Homo sapiens) (UniProt Q07869). Briefly: qHTS assay for small molecule agonists of the peroxisome proliferator-activated receptor alpha (PPARalpha) signaling pathway (AID 651778; active = well fitted curve in the direction sought with a large enough effect; an effect the other way counts as inactive or inconclusive; also: % of control where 0% means no effect). Conditions: PathHunter PPARalpha complementation, chemiluminescence, 6 h; max response: stronger effect = higher value. In a few lines:
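Chemiluminescence from complemented enzyme reported PPARalpha activation in cells after 6 hr of compound treatment at 37 C. The detection reagent was incubated for 60 min at room temperature, and compounds were scored as agonists.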

Assay [13] can be described thus: qHTS assay for small molecule agonists of the antioxidant response element (ARE) signaling pathway measured by Nrf2-dependant transcriptional activity - cell viability counter screen (AID 720653; active = well fitted curve in the direction sought with a large enough effect in the repeat runs; an effect the other way counts as inactive or inconclusive; also: % is scaled to controls: 0 for no effect and ±100 for the full control effect). Conditions: ARE-bla HepG2 viability, CellTiter-Glo ATP luminescence, 16 h; max response: stronger effect = lower value. In a few lines:
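Cytotoxicity counter screen: intracellular ATP quantified by CellTiter-Glo luminescence in the same ARE-bla HepG2 plates, after 16 h compound exposure and a 2 h beta-lactamase substrate step.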

Assay [14] is described as follows: qHTS assay for cell viability of the p53RE-bla HCT-116 cell line (AID 743292; active = well fitted curve in the direction sought with a large enough effect; an effect the other way counts as inactive or inconclusive; also: % is scaled to controls: 0 for no effect and ±100 for the full control effect; nearly all actives have a fitted effect of over 55% in size). In short, it runs like this:
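ATP-based luminescent viability (CellTiter-Glo, 30 min RT) after 16 h compound treatment at 37 C of p53RE-bla HCT-116 cells, seeded at 4,000 cells/well and rested 5 h before dosing.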

Assay [15] can be described thus: qHTS assay for small molecule agonists of the antioxidant response element (ARE) signaling pathway measured by Nrf2-dependant transcriptional activity (AID 720636; active = well fitted curve in the direction sought with a large enough effect in the repeat runs; an effect the other way counts as inactive or inconclusive; also: % of control where 0% means no effect). In short, it runs like this: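 Nrf2-dependent transcription read as ONE-Glo luciferase signal from ARE-luc HepG2 reporter cells after 16 hr compound treatment at 37 C, 5% CO2, in assay medium with 1% dialyzed FBS.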

Assay [16] is described as follows: qHTS assay for small molecule antagonists of retinoid X receptor alpha signaling (AID 588546; active = well fitted inhibition curve with a large enough effect in the signal ratio, with a control signal flat, not every such curve was filed as active; the % refers to the signal ratio;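 also: cells stimulated with 9-cis-retinoic acid as agonist; % is scaled to controls: 0 for no effect and ±100 for the full control effect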). Conditions: HEK293T RXRa-UAS-bla, beta-lactamase ratio, antagonist mode; measured here: W530 green channel, cytotoxicity proxy. In short, it runs like this:
(§2)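 Beta-lactamase reporter inhibition, read as CCF4 fluorescence ratio (ex 405, em 460/530 nm) after 2 h at RT. HEK293T UAS-bla cells, 2500/well, were stimulated with 9-cis-RA at 500 or 100 nM final alongside test compound for 18 h at 37 C.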

Assay [17] deals with Retinoic acid receptor RXR-alpha (Homo sapiens) (UniProt P19793). Described as above. Conditions: HEK293T RXRa-UAS-bla, beta-lactamase ratio, antagonist mode. In short, it runs like this:
as §2

Assay [18] concerns the target Thyroid hormone receptor beta (Homo sapiens) (UniProt P10828). The experiment in a line: qHTS assay for small molecule antagonists of thyroid hormone receptor beta signaling (AID 588547; active = well fitted inhibition curve with a large enough effect in the signal ratio, with a control signal flat, not every such curve was filed as active; the % refers to the signal ratio;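 also: cells stimulated with 0.4 nM T3 agonist during compound exposure; series mostly up to about 77 µM; % is scaled to controls: 0 for no effect and ±100 for the full control effect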). The conditions noted are these: TR-UAS-bla HEK293, beta-lactamase ratio, antagonist mode, 18 h. In short, it runs like this:
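Inhibition of T3-driven (0.4nM final) beta-lactamase reporter activity was measured over 0.59 nM to 92 uM compound after 18 h at 37 C. The cells were GripTite HEK293 TR-UAS-bla in charcoal/dextran-stripped serum, with CCF4 ratio read-out and IC50 from Hill fits.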

A short description of assay [19]: qHTS assay for cell viability of HEK293 cells (AID 743288; active = well fitted curve in the direction sought with a large enough effect; an effect the other way counts as inactive or inconclusive; also: % is scaled to controls: 0 for no effect and ±100 for the full control effect; nearly all actives have a fitted effect of over 50% in size). The conditions noted are these: ATP luminescence (CellTiter-Glo), 18 h; max response: stronger effect = lower value. In a few lines:
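HEK293 parental, 2,000 cells/well; ≥5 h pre-incubation 37 C; pintool compound addition; 18 h, 37 C; CellTiter-Glo 30 min RT; luminescence read.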

For assay [20], the target named is Nuclear receptor subfamily 1 group I member 2 (Rattus norvegicus) (UniProt Q9R1A7). Briefly: qHTS assay for small molecule activators of the rat pregnane X receptor (rPXR) signaling pathway (AID 651751; call rule not given here; also: 0% is about no effect). Conditions: rPXR reporter cells, luciferase (One-Glo), 24 h.

Records with an inconclusive call do not appear. Activity calls are given as the source filed them. Unless noted, calls follow the shape of the full dose curve.

Chain of Vitamin D3 receptor (Homo sapiens) (P11473 whole entry, looked up): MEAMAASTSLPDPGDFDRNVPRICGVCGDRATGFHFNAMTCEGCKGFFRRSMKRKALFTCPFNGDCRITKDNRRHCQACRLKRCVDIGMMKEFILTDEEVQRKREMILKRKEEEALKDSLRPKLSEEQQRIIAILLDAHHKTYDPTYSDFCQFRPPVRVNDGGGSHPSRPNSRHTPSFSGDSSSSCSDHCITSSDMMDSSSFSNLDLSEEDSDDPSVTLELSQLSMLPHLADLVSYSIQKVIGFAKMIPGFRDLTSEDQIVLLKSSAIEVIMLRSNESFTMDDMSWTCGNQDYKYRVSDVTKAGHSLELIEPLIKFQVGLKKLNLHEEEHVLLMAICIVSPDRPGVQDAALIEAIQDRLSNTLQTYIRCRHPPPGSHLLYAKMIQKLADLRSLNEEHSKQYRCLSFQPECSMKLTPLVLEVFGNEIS
Chain of Thyroid hormone receptor beta (Homo sapiens) (P10828 whole entry, looked up): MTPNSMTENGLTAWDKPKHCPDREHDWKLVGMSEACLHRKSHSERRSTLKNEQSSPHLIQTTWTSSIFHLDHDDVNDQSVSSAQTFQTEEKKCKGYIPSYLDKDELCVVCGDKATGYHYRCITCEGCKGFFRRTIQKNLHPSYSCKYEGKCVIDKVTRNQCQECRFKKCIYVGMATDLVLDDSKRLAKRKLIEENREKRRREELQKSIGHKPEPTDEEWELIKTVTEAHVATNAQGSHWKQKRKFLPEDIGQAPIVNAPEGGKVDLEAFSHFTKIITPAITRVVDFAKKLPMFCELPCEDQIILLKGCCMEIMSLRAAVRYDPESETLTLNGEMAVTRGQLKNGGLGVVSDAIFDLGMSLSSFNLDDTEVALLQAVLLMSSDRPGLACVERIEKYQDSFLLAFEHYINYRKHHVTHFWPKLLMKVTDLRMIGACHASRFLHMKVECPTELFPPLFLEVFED
Chain of Peroxisome proliferator-activated receptor delta (Homo sapiens) (Q03181 whole entry, looked up): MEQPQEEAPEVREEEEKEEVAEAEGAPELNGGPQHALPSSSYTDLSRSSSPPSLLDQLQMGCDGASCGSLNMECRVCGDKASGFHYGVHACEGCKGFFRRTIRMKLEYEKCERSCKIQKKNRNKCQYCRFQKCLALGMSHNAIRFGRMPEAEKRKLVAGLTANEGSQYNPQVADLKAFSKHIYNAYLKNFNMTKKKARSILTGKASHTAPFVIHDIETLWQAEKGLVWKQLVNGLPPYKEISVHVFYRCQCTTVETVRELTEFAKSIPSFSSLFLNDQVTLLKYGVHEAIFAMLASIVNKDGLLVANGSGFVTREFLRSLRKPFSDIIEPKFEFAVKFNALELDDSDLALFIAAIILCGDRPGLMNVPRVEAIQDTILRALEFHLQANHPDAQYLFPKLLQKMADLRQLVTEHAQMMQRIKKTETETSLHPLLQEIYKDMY
Chain of Nuclear receptor subfamily 1 group I member 2 (Rattus norvegicus) (Q9R1A7 whole entry, looked up): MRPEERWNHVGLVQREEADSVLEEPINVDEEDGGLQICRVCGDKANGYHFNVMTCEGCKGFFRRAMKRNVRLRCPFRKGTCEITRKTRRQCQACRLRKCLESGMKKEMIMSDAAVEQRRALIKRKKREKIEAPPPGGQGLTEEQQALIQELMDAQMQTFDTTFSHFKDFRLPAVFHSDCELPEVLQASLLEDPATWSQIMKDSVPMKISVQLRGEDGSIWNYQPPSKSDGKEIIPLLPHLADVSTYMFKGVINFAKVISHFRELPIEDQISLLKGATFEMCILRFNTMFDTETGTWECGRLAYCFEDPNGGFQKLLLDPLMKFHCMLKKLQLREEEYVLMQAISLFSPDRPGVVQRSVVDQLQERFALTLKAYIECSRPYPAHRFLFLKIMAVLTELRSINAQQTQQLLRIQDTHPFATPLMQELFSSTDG
Chain of Peroxisome proliferator-activated receptor alpha (Homo sapiens) (Q07869 whole entry, looked up): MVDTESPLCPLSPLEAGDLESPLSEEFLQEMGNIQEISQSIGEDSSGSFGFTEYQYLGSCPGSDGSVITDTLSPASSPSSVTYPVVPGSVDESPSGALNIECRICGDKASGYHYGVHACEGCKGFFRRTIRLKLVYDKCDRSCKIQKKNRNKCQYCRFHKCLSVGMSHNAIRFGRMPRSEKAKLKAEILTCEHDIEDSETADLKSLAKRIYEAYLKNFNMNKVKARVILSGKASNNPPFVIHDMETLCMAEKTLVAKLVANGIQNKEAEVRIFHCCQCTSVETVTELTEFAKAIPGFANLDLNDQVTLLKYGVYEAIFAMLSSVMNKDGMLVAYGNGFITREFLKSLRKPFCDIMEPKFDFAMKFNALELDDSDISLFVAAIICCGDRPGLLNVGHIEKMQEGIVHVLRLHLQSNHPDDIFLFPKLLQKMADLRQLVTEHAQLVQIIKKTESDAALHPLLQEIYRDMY
Chain of Retinoic acid receptor RXR-alpha (Homo sapiens) (P19793 whole entry, looked up): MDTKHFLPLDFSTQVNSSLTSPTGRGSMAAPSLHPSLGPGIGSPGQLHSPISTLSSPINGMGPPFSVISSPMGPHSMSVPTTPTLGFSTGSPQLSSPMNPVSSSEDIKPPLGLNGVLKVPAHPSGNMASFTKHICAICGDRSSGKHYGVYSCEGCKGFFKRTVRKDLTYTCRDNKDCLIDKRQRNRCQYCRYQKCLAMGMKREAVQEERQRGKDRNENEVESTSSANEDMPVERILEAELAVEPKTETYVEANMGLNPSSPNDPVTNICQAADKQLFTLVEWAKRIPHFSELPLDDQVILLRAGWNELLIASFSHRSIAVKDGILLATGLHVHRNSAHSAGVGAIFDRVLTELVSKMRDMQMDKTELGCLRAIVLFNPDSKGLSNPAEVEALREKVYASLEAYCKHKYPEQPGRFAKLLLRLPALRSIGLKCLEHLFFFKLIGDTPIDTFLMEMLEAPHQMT
Chain of Bile acid receptor (Homo sapiens) (Q96RI1 whole entry, looked up): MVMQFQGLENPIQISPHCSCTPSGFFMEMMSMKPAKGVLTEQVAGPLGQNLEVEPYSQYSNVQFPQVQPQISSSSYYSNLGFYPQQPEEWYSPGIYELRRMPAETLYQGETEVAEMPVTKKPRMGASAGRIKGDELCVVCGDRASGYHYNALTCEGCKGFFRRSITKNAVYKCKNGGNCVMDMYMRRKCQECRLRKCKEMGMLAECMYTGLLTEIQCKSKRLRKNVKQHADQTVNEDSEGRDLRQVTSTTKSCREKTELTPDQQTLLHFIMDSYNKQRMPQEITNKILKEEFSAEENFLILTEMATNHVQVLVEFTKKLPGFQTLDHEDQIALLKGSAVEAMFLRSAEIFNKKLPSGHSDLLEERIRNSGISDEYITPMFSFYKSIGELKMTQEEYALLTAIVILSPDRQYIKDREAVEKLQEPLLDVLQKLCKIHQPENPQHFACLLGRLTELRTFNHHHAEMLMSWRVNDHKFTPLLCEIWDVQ

Take `CCCOCC(=Nc1ccc(Cl)cc1C(F)(F)F)n1ccnc1`: the Potency result in assay [1], in [5], in [7], in [8] and in assay [14] was “inactive” throughout. Besides, the figures for the activation in [2], in assay [10] and in [11] were -0.0346% (inactive), -5.04% (inactive) and 14% (inactive), respectively. The outcome in assay [3] and in [6] was inactive. Further, the max response in [4] was 18.7%; in assay [12], 9.44% (inactive); in [13], -4.06% (inactive). In addition, in assay [9], the Potency was 19.3 µM (active).
Take `C[Si](Cn1cncn1)(c1ccc(F)cc1)c1ccc(F)cc1`: the Potency in assay [1] was 22.4 µM (active). Moreover, the compound was called inactive in assay [6]. Moreover, the Potency result in [8], in assay [15] and in assay [14] was “inactive” throughout. Moreover, the activation in [10] was -4.21% (inactive); in assay [11] it was 6.54% (inactive). For the same compound, in assay [12], the max response is -0.864% (inactive).
Consider `CS(=O)(=O)NC(=O)c1cc(Oc2ccc(C(F)(F)F)cc2Cl)ccc1[N+](=O)[O-]`, for which the Potency result in [1], in [7], in [8], in [15] and in assay [14] was “inactive” throughout. The activation in assay [2] was -9.24% (inactive); in assay [10], -3.62% (inactive); in [11] it was 0.872% (inactive). Also, in assay [6], the compound was called inactive. Further, the max response in assay [16] is -6.47%; in [17] it was -2.65% (inactive); in assay [12] it was -2.59% (inactive); in assay [13] it was -2.76% (inactive); in assay [19] it was -3.04% (inactive); in assay [20], -4.18% (inactive). For the same compound, the activity change % (negative = inhibition) in [18] is -8.1% (inactive).
With `CCNc1nc(NC(C)C)nc(OC)n1`, the Potency result in assay [1], in assay [5], in assay [7], in assay [8], in assay [9] and in assay [15] was “inactive” each time. The Potency result in assay [14] is “inactive”. Also, the results for the activation in [2], in assay [10] and in [11] were -2.29% (inactive), -0.985% (inactive) and 0.686% (inactive), respectively. The compound was called inactive in assay [3] and in assay [6]. The max response in [4] is 24.4%; in [16] it was -8.69%; in assay [12], -1.03% (inactive); in [13], 6.46% (inactive); in [19] it was 0.985% (inactive); in [20], 0.846% (inactive).
Regarding `CCCCCCCCCCCC#N`, the Potency entry in assay [1], in [5], in assay [7], in assay [9], in assay [15] and in [14] was “inactive” each time. In addition, the figures for the activation in assay [2], in assay [10] and in [11] were -2.48% (inactive), 0.106% (inactive) and 1.84% (inactive), respectively. Besides, the compound was classed as inactive in [3] and in assay [6]. The max response in assay [4] is -15.4%; in [16] it was -6.71%; in assay [17], 4.86% (inactive); in [13], -0.799% (inactive); in assay [19], -1.15% (inactive); in [20], 0.164% (inactive). Besides, the activity change % (negative = inhibition) in assay [18] was 16.2% (inactive).
With `FC(F)C(F)(F)OCC(Cn1cncn1)c1ccc(Cl)cc1Cl` (centres undefined), the Potency entry in assay [1], in assay [7], in assay [8], in assay [15] and in assay [14] was “inactive” each time. The activation in assay [2] was 1.13% (inactive); in assay [11], 2.65% (inactive). Also, the call in assay [3] and in assay [6] was inactive. For the same compound, the max response in assay [16] was -6.39%; in [17] it was 4.82% (inactive); in assay [12], -0.725% (inactive); in assay [13], 4.71% (inactive); in [19] it was -9.21% (inactive). Moreover, the activity change % (negative = inhibition) in [18] is -17.9% (inactive).
